Shown are actives, neighbours in structure and some others; about 3% of the full set was active somewhere.
Mtb BioA inh: BioA (M. tuberculosis) enzyme inhibition; purified M. tuberculosis BioA enzyme, plate reader; inhibition, % at 9.99 µM; hit rate 0.096% among 360,000; AID 602481; in the data active means inhibition above about 40%
GDH-TPI counter-1: counter-screen for M. tuberculosis FBA inhibitors: GDH-TPI coupled enzymes; inhibition, % at 4.8 µM; GDH-TPI coupled enzyme counterscreen, NADH absorbance; hit rate 1.2% among 360,000; in the data active means inhibition above about 30%;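 further: 0% = DMSO wells and 100% = wells lacking the enzyme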
FBA Mtb inh: Mtb fructose-bisphosphate aldolase inhibition | P9WQA3 | purified M. tuberculosis FBA, fluorescence read-out | inhibition, % at 1 µM | hit rate 2.3% among 360,000;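 further: 0% = vehicle and 100% = reference inhibitor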
Target sequence (P9WQA3 whole entry, looked up): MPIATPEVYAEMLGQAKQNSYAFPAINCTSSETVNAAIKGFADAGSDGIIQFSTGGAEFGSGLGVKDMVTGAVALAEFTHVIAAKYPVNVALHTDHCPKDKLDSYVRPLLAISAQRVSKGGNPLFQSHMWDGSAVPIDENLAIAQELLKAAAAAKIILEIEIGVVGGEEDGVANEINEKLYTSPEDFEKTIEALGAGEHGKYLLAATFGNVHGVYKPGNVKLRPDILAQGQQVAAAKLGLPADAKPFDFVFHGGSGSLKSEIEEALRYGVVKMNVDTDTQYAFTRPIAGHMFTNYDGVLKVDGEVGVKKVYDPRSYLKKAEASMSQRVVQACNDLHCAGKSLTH
BH1578 lux ind: inducers of Vibrio cholerae quorum light production without autoinducers | V. cholerae BH1578 lux reporter, luminescence, 6 h | activation, % at 18.7 µM | AID 588436 | hit rate 0.16% among 350,000; in the data active means activation mostly above about 9.7%, no sharp cut-off
Mtb FBA confirm: Mtb FBA inhibition, confirmed | shares compounds with FBA Mtb inh | purified M. tuberculosis FBA, fluorescence read-out | inhibition, % at 1 µM | hit rate 78% among 5,600 | AID 651616;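 further: 0% = vehicle wells and 100% = reference inhibitor wells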
GDH-TPI counter-2: counter-screen for M. tuberculosis FBA inhibitors: GDH-TPI coupled enzyme inhibition | AID 652141 | GDH-TPI coupled enzyme counterscreen, fluorescence | inhibition, % at 1 µM | shares compounds with FBA Mtb inh | hit rate 81% among 5,600; in the data active means inhibition above about 10%
The depositor's hits bear a star. Unless noted, no stated cut-off is given here; in the data, active means inhibition above about 27%; inactive means the rest.

What do the screens show for `O=C(N/N=C/c1ccc(Cl)cc1)c1ccc2c(c1)OCO2`?
Mtb BioA inh: -2; GDH-TPI counter-1: 14; FBA Mtb inh: 2; BH1578 lux ind: inactive

How did CC(C)NC(=O)N(C)C[C@@H]1Oc2ncc(-c3cncnc3)cc2C(=O)N([C@@H](C)CO)C[C@H]1C do in these assays?
Mtb BioA inh: 1

Results for CCn1cc(-c2ccnc3cc(C(=O)O)nn23)c(C)n1 ?
Mtb BioA inh: -1; GDH-TPI counter-1: 12; FBA Mtb inh: 84*; BH1578 lux ind: 0; Mtb FBA confirm: 76*; GDH-TPI counter-2: 58*

How did CCCNC(=O)C[C@@H]1CC[C@@H]2[C@H](COc3ccc(NC(=O)c4cccc(OC)c4)cc3C(=O)N2C)O1 do in these assays?
Mtb BioA inh: -1

What do the screens show for `CCOC(=O)c1c(-c2ccccc2Cl)cn2ccccc12`?
Mtb BioA inh: 1; GDH-TPI counter-1: 12; FBA Mtb inh: 61*; BH1578 lux ind: 0; Mtb FBA confirm: 74*; GDH-TPI counter-2: 68*

How did O=C(N[C@@H]1CC[C@H](CCNS(=O)(=O)c2ccc(F)cc2)O[C@H]1CO)c1ccccn1 do in these assays?
Mtb BioA inh: -4

Results for CCCCCCN1C=CC(=C/C=C(\C#N)C(=O)OCC)C=C1 ?
Mtb BioA inh: -5; GDH-TPI counter-1: 8; FBA Mtb inh: -38; BH1578 lux ind: 0

Results for CCC(=O)Nc1c(C#N)c2nc3ccccc3nc2n1-c1ccccc1C ?
Mtb BioA inh: 0; GDH-TPI counter-1: 9; FBA Mtb inh: 36*; BH1578 lux ind: inactive; Mtb FBA confirm: 76*; GDH-TPI counter-2: 64*

What do the screens show for `C#CCOc1ccc(C2C3=C(CCCC3=O)N(CC(=O)O)C3=C2C(=O)CCC3)cc1Br`?
Mtb BioA inh: 0; GDH-TPI counter-1: 3; FBA Mtb inh: 91*; BH1578 lux ind: inactive; Mtb FBA confirm: 153*; GDH-TPI counter-2: 131*

Results for COC(CNC(=O)c1cnn2c(C)c(Cc3ccccc3)c(C)nc12)OC ?
GDH-TPI counter-1: 10; FBA Mtb inh: 78*; BH1578 lux ind: 1; Mtb FBA confirm: 2; GDH-TPI counter-2: -4

How did COCc1cc(=O)n2[nH]c(-c3cccs3)cc2n1 do in these assays?
Mtb BioA inh: 0; GDH-TPI counter-1: -7; FBA Mtb inh: 30*; BH1578 lux ind: -1; Mtb FBA confirm: 65*; GDH-TPI counter-2: 66*

How did O=[N+]([O-])c1ccc(C[n+]2ccccc2)cc1 do in these assays?
Mtb BioA inh: -1; GDH-TPI counter-1: 6; FBA Mtb inh: 6; BH1578 lux ind: 6

How did Cc1oc(/C=N/NC(=O)CC2(C)OCCO2)cc1Br do in these assays?
Mtb BioA inh: 1; GDH-TPI counter-1: 16; FBA Mtb inh: 1; BH1578 lux ind: 5

What do the screens show for `Cc1noc(C)c1NC(=O)N(C)C[C@@H]1Oc2ncc(C3=CCCC3)cc2C(=O)N([C@H](C)CO)C[C@@H]1C`?
Mtb BioA inh: -4

Results for CN(C(=O)COC(=O)c1ccccc1NCCO)C1CCS(=O)(=O)C1 (stereo unspecified) ?
Mtb BioA inh: 0; GDH-TPI counter-1: 3; FBA Mtb inh: 103*; BH1578 lux ind: inactive; Mtb FBA confirm: 124*; GDH-TPI counter-2: 93*

What do the screens show for `CSc1cc(-c2ccccc2)n(C)c(=O)c1C#N`?
Mtb BioA inh: -1; GDH-TPI counter-1: 3; FBA Mtb inh: -3; BH1578 lux ind: 0

What do the screens show for `CC(C)NC(=O)N(C)C[C@@H]1OCCCC[C@@H](C)Oc2ccc(NS(=O)(=O)c3ccccc3)cc2C(=O)N([C@@H](C)CO)C[C@@H]1C`?
Mtb BioA inh: 0

What do the screens show for `COCCCNC(=O)Cn1cnc2sc(C)c(S(=O)(=O)N3CCN(c4ncccn4)CC3)c2c1=O`?
GDH-TPI counter-1: 4; FBA Mtb inh: 27*; BH1578 lux ind: -1; Mtb FBA confirm: active; GDH-TPI counter-2: active

Results for CNC[C@@H]1Oc2ccc(NC(=O)Nc3ccc4c(c3)OCO4)cc2C(=O)N([C@@H](C)CO)C[C@H]1C ?
Mtb BioA inh: 1

How did C[C@H]1CN([C@@H](C)CO)C(=O)c2cccc(NC(=O)CCCCCC(=O)Nc3ccccc3N)c2O[C@@H]1CN(C)Cc1ccc2c(c1)OCO2 do in these assays?
Mtb BioA inh: -1

What do the screens show for `COc1cc2[nH]c3c(=O)n(CCN(C(C)C)C(C)C)cnc3c2cc1OC`?
Mtb BioA inh: -1; GDH-TPI counter-1: 14; FBA Mtb inh: 55*; BH1578 lux ind: inactive; Mtb FBA confirm: 6; GDH-TPI counter-2: 2

Results for CC(C)c1ccc(/C=N/Nc2cc(N3CCOCC3)nc(N3CCOCC3)n2)cc1 ?
Mtb BioA inh: 1; GDH-TPI counter-1: 16; FBA Mtb inh: 1; BH1578 lux ind: -1

What do the screens show for `CCCN1CCN(C(c2cc3cc4c(cc3[nH]c2=O)OCO4)c2nnnn2C(C)(C)C)CC1` (stereo unspecified)?
Mtb BioA inh: 0; GDH-TPI counter-1: 12; FBA Mtb inh: 66*; BH1578 lux ind: 0; Mtb FBA confirm: 58*; GDH-TPI counter-2: -3

What do the screens show for `O=[N+]([O-])c1ccc(Nc2c3ccccc3nc3ccccc23)cc1`?
GDH-TPI counter-1: 10; FBA Mtb inh: 51*; BH1578 lux ind: 0; Mtb FBA confirm: 101*; GDH-TPI counter-2: 84*

Results for Cc1cccc(NC(=O)NNC(=O)c2ccc3ccccc3c2)c1 ?
Mtb BioA inh: -1; GDH-TPI counter-1: -10; FBA Mtb inh: -4; BH1578 lux ind: 0

How did CCOP(=O)(OCC)c1nc(-c2ccc(C)cc2)oc1NCc1ccccc1 do in these assays?
GDH-TPI counter-1: -4; FBA Mtb inh: 84*; BH1578 lux ind: 0; Mtb FBA confirm: 172*; GDH-TPI counter-2: 186*

Results for O=C(O)c1cn(-c2ccc(F)cc2)c2cc(N3CCNCC3)c(F)cc2c1=O ?
Mtb BioA inh: 2; GDH-TPI counter-1: 9; FBA Mtb inh: 33*; BH1578 lux ind: -1; Mtb FBA confirm: 170*; GDH-TPI counter-2: 136*

Results for O=C(C[C@H]1CC[C@H]2[C@@H](COC[C@@H](O)CN2Cc2ccncc2)O1)NCc1ccccc1Cl ?
Mtb BioA inh: -5

Results for O=C(N/N=C/C=C/c1ccccc1)c1ccc(Br)cc1 ?
Mtb BioA inh: 0; GDH-TPI counter-1: 27; FBA Mtb inh: 0; BH1578 lux ind: inactive

Results for COc1cccc2[nH]c(C(=O)NCCCN3CCCC3=O)cc12 ?
Mtb BioA inh: 5; GDH-TPI counter-1: -1; FBA Mtb inh: 59*; BH1578 lux ind: 0; Mtb FBA confirm: 143*; GDH-TPI counter-2: 115*

What do the screens show for `COc1cc2cc(CN(Cc3nnnn3Cc3ccco3)C3CCCCC3)c(=O)[nH]c2cc1OC`?
Mtb BioA inh: -4; GDH-TPI counter-1: 9; FBA Mtb inh: 40*; BH1578 lux ind: 33*; Mtb FBA confirm: 63*; GDH-TPI counter-2: 53*

Screening data from PubChem.
